Laboratory results published in PubChem BioAssay AID1619 (SRMLSC, 2009).
Out of some 220,000 compounds screened, about 830 (0.38%) were called active.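 Rule for the calls: active = compound inhibiting the enzyme by more than half at any dose during confirmatory dose-response retesting; inconclusive = strong single-dose inhibitors picked by rank but not retested; inactive = the rest.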 These entries were drawn from the full list. Measured potencies and affinities stand elsewhere.

What follows are compounds tested against Leucine aminopeptidase (Plasmodium falciparum (isolate 3D7)) (UniProt Q8IL11) (assay: P. falciparum M17LAP inhibitors, primary screen, biochemical, fluorogenic H-Leu-NHMec substrate, 1536-well (AID 1619;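 note: plate controls were full reaction with DMSO carrier for no effect and no enzyme background for full effect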)). Conditions: recombinant M17LAP, H-Leu-NHMec fluorogenic kinetic assay; at 30 µM; active compounds read high.
Leucine aminopeptidase (Plasmodium falciparum (isolate 3D7)), sequence (Q8IL11 whole entry, looked up): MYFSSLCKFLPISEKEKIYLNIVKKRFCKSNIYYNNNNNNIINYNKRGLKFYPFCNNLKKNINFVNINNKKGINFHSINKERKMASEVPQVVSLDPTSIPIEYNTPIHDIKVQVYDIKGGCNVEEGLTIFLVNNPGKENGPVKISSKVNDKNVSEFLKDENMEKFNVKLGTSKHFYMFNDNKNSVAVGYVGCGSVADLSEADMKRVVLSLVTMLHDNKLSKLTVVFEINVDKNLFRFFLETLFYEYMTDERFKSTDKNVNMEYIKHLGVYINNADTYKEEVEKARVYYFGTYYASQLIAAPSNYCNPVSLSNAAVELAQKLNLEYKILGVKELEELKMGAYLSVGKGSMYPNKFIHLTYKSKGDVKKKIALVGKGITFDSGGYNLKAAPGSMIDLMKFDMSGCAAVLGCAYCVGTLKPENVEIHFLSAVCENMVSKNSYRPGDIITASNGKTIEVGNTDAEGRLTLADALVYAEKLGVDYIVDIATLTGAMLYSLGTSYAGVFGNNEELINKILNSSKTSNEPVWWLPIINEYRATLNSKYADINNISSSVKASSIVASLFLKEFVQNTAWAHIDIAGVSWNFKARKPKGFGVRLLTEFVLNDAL

inhibition, inactive:
COC(=O)c1cccc(NC(=O)c2onc3c2CCCC3)c1 10.6%
Cc1cc(C(F)(F)F)nn1CC(=O)NNC(=S)Nc1ccc(Cl)cc1 19.4%
Cc1cc(C(=O)N/N=C/C=C/c2cccc([N+](=O)[O-])c2)n[nH]1 26.9%
CC(C)=N/N=C(/c1ccc([N+](=O)[O-])cc1)C12CN3CN(CN(C3)C1)C2 5.26%
CCOC(=O)c1c(NC(=O)c2ccc(N3C(=O)C4C5C=CC(C5)C4C3=O)cc2)sc2c1CCCC2 (stereo unspecified) -6.59%
CCOC(=O)c1c(N)sc2c1CCC(CC)C2 (stereo unspecified) -12.2%
CCOC(=O)c1c(NC(=S)Nc2ccccc2)sc2c1CCCCC2 3.6%
CCOC(=O)c1c(NS(C)(=O)=O)sc2c1CCC(C)C2 (stereo unspecified) 8.14%
CCOC(=O)c1c(N2C(=O)C3C4C=CC(C4)C3C2=O)sc2c1CCC(C)C2 (stereo unspecified) 2.96%
CCOC(=O)c1c(NC(=O)C2C3CCC(O3)C2C(=O)O)sc2c1CCC(CC)C2 (stereo unspecified) 7.12%
CCOC(=O)c1c(NC(=O)C2C3C=CC(C3)C2C(=O)O)sc2c1CCCC2 (stereo unspecified) 42%
CCOC(=O)c1c(NC(=O)C2C3C=CC(C3)C2C(=O)O)sc2c1CC(C)(C)OC2 (stereo unspecified) 31.8%
Cc1ccc(-n2c(SCC(=O)Nc3cc(C)on3)nc3c([nH]c4ccccc43)c2=O)cc1 4.1%
Cc1cc(C)n(CC(=O)c2cccc([N+](=O)[O-])c2)n1 7.13%
CNC(=O)c1nc(C)c(C2(C)CC(c3cccc([N+](=O)[O-])c3)=NO2)s1 (stereo unspecified) 11.9%
Cn1c(=O)n(C/C=C/c2ccccc2)c(=O)c2c1nc1n2CCCN1c1ccc(F)cc1 -5.1%
O=C(C1=C[C@@H](c2ccc(Br)cc2)C[C@@H](OCCCCO)O1)N1CCN(Cc2ccccc2)CC1 -0.63%
Cc1nn(C)cc1S(=O)(=O)N1CCN(Cc2ccc(F)cc2Cl)CC1 3.03%
CN1CCC(=NNC(=O)CN(c2cccc(Br)c2)S(C)(=O)=O)CC1 12.4%
CCOc1ccc(C(=O)NCc2ccccc2)cc1Br 5.79%
CCOCCOC(=O)C1=C(C)N(C)C(=O)NC1c1cc(Cl)c(O)c(OC)c1 (stereo unspecified) 2.91%
NS(=O)(=O)c1ccc(NCC2COc3ccccc3O2)c([N+](=O)[O-])c1 (stereo unspecified) 0.14%
C=CCn1c(SCC(=O)O)nnc1-c1cccs1 0.97%
CCn1c(SCC(=O)c2ccc(NS(=O)(=O)c3ccccc3)cc2)nnc1-c1cccs1 37%
CCC(=O)Nc1ccc(C(=O)CSc2nnc(-c3ccccc3F)n2C2CC2)cc1 4.72%
Cc1ccccc1OCc1nc2ccccc2c(=O)n1N -9.96%
CCOc1ccc(S(=O)(=O)Nc2ccc(O)c(Sc3ncn[nH]3)c2)cc1 71.4%
COc1ccc(OC)c(S(=O)(=O)Nc2ccc(O)c(Sc3ncn[nH]3)c2)c1 38.9%
Nc1c([N+](=O)[O-])cnnc1-c1ccccc1 -9.73%
Cc1n[nH]c(C)c1CNCc1c(C(=O)N2CCCCCCC2)nc2ccc(Cl)cn12 -4.57%
COc1ccc(NC(=O)CSc2nnc(NC(C)=O)s2)c([N+](=O)[O-])c1 11.8%
CCOc1ccc(/C=C2/SC(=S)N(C(C(=O)O)c3ccccc3)C2=O)cc1OCC (stereo unspecified) 21.4%
CCOc1ccc(/C=C2\SC(=S)N(C(C(=O)O)c3ccccc3)C2=O)cc1OC (stereo unspecified) 30.6%
COc1cc(/C=C2\SC(=S)N(NS(=O)(=O)c3ccccc3)C2=O)cc(OC)c1OC 27.3%
CCOc1ccc(/C=C2\SC(=S)N(NS(=O)(=O)c3ccc(C)cc3)C2=O)cc1OC 21.5%
COc1cc(/C=C2\SC(=S)N(NS(=O)(=O)c3ccc(C)cc3)C2=O)cc(OC)c1OC 19.5%
CCOc1ccc(/C=C2\SC(=S)N(NS(=O)(=O)c3ccccc3)C2=O)cc1OC 43.7%
COc1cc(=O)n(C)c2c(O)cccc12 4.51%
Cc1nnc(NC(=O)CSc2nnc(Cc3ccccc3)n2Cc2ccccc2)s1 14.2%
CCN(Cc1ccccc1)S(=O)(=O)c1ccc2c(c1)NC(=O)CC(=O)N2 0.95%
CCCCC1=CC2=CC(=O)C(C)(OC(=O)CC)C(=O)C2=CN1CCc1c[nH]c2ccccc12 (stereo unspecified) -3.57%
CCCn1c(=O)c(C(=O)N/N=C/c2ccc(F)cc2)c(O)c2ccccc21 -4.04%
O=C(Cn1nc(-c2ccccc2)c2ccccc2c1=O)Nc1ccc2c(c1)nc1n2CCOC1 -12.9%
C=CCn1c(SCC(=O)Nc2ccccc2OC)nc(O)c(CC)c1=O 35.8%
Cn1ccnc1SCC(=O)Nc1cccc2ccccc12 16.9%
Nc1cc(=O)nc(SCC(=O)Nc2cccc3ccccc23)n1CCc1ccccc1 43.5%
Nc1cc(=O)nc(SCC(=O)Nc2ccccc2)n1-c1ccccc1 22.1%
Cn1c(=O)c2c(nc(SCC(=O)Nc3ccccc3)n2C)n(C)c1=O 0.43%
C=CCn1c(N)cc(=O)nc1SCC(=O)Nc1ccc(C)cc1 23.5%
C=CCn1c(N)cc(=O)nc1SCC(=O)Nc1ccccc1 20%
C=CCn1c(SCC(=O)Nc2cccc3ccccc23)nnc1-c1cnccn1 1.49%
COc1cc2c(cc1NC(=O)/C=C/c1ccc([N+](=O)[O-])cc1)oc1ccccc12 -1.67%
CC1=C/C(=N\NC(=O)c2ccc(O)cc2)CC1 12.2%
COc1ccccc1-c1nnc(SC(C(=O)c2c[nH]c3ccccc23)c2ccccc2)n1C (stereo unspecified) 6.65%
CCCC(=O)NNC(=O)CCC(=O)Nc1ccccc1Cl 6.3%
Cc1cc(-c2onc(C)c2C(=O)O)no1 -2.33%
CC(C)C1CC(CCN2CCCCC2)(c2ccccc2)CCO1 (stereo unspecified) -6.12%
CC(=O)N1CCc2cc(C(=O)CN3CCN(c4ccccn4)CC3)ccc21 8.66%
COc1ccc(Cl)cc1-c1nc(SCC(=O)NC(C)C(C)C)n[nH]1 (stereo unspecified) -5.32%
CCc1c(O)nc(SCC(=O)Nc2ccccc2)n(-c2ccccc2)c1=O -0.62%
CCc1c(O)nc(SCc2ccccc2)n(C(C)CC)c1=O (stereo unspecified) 36.5%
O=C(NCc1ccco1)C1CC(c2ccc(Cl)cc2)=NO1 (stereo unspecified) 2.33%
O=Nc1c(O)n(Cc2ccc(Cl)cc2Cl)c2ccccc12 -0.24%
CC(C)(C)c1cc(C(=O)O)n(Cc2ccc(Cl)cc2Cl)n1 -0.53%
O=C(COC(=O)C1(c2ccc(Cl)cc2)CCCC1)NCc1ccco1 -0.44%
Oc1ccc(/C=N/NC(=S)Nc2cccnc2)cc1 33.2%
Fc1ccc(/C=N/NC(=S)Nc2cccnc2)cc1F 8.17%
O=C(CSc1nnc(-c2ccc(Cl)cc2)n1Cc1ccco1)NCc1ccc2c(c1)OCO2 7.75%
O=C(N/N=C/c1cccs1)c1cccc2cc[nH]c12 8.58%
CCS(=O)(=O)C1=NN2C(=N)/C(=C\c3ccc(SCc4ccco4)o3)C(=O)N=C2S1 33.6%
C=CCOc1ccc(/C=C2\C(=N)N3N=C(S(=O)(=O)CC)SC3=NC2=O)cc1OC 1.58%
COc1ccc(/C=C/C(=O)NCC(=O)N2CCC(N(C)CCN3CCOCC3)CC2)cc1OC 0.93%
COC(=O)c1sc2nc(CN3CCN(c4ccc(OC)cc4)CC3)[nH]c(=O)c2c1C 0.73%
O=C(COC(=O)c1ccccc1NC(=O)C1CC1)c1ccc2c(c1)OCCO2 12.2%
CC(C)C(=O)Nc1ccccc1C(=O)OCC(=O)c1ccc2c(c1)OCCO2 0.77%
O=Cc1ccc(-c2cccc(C(=O)O)c2)o1 17%
O=C1c2ccccc2C(=O)N1CCCc1nc(-c2ccncc2)no1 -5.77%
CCOC(=O)N1CCN(C(=O)CCN2C(=O)COc3ccc(C)cc32)CC1 -3.49%
Cc1c(NC(=O)CSc2nc3ccccc3s2)c(=O)n(-c2ccccc2)n1C 14.2%
CN1CCC(Oc2ccccc2Sc2ccccc2)CC1 2.7%
Cc1ccc(S(=O)(=O)Nc2ccccc2C(=O)Nc2ccc(S(=O)(=O)Nc3nccc(C)n3)cc2)cc1 -17.2%
Cc1cccc(C)c1NC(=O)CSc1nnc(C)c(=O)[nH]1 15.2%
Cc1nnc(SCC(=O)Nc2ccc3c(c2)OCO3)[nH]c1=O 6.76%
Cc1nnc(SCC(=O)Nc2ccccc2)[nH]c1=O 41.7%
CC(=O)Nc1ccc(NC(=O)CSc2nnc(C)c(=O)[nH]2)cc1 5.47%
O=c1c2ccccc2nnn1Cc1ccc2ccccc2c1 -5.34%
COc1ccc(-n2c(SC(CN3CCCCC3)CN3CCCC3=O)nc3ccccc3c2=O)cc1 (stereo unspecified) 0.58%
CCOC(=O)C1=C(O)/C(=C/c2ccc(OCC(=O)O)c(OCC)c2)SC1=Nc1ccccc1 43.5%
CCOC(=O)C1=C(O)/C(=C/c2ccc(OCC(=O)O)c(OC)c2)SC1=Nc1ccc(OCC)cc1 38.5%
CCOC(=O)C1=C(O)/C(=C/c2ccc(OCC(=O)O)c(OC)c2)SC1=Nc1ccc(OC)cc1 41.7%
CCOc1cc(C=C2C(=O)c3ccccc3C2=O)ccc1OCC(=O)Nc1ccc(C)cc1 6.24%
